Compound activity deposited in PubChem by several laboratories.
This is a sample that favours compounds with a hit; in the whole collection about 1.4% have one here.
Sa RN4220 lethal – kills Staphylococcus aureus RN4220. inhibition, % (no concentration beside the values). S. aureus RN4220 growth, OD600, 16 h. AID 1259311. 330,000 compounds, 0.33% hits; in the data active = inhibition above about 85%;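 note: plate controls were untreated cells for no effect and reference antibiotic for full effect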
Mtb hypoxia inh – Mtb hypoxia fluorescent reporter inhibition. M. tuberculosis hypoxia-regulated fluorescent reporter, fluorescence. fluorescence inhibition, % (concentration not given with the values). 300,000 compounds, 0.1% hits; in the data active = fluorescence inhibition mostly above about 23%, no sharp cut-off; inactive = mostly below about 17%
ugtP null kill – compounds lethal to S. aureus RN4220 ugtP deletion mutant. OD600 growth, 16 h. growth inhibition, % (concentration not given with the values). 330,000 compounds, 0.54% hits; in the data active = growth inhibition above about 68%;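 note: plate controls were untreated wells for no effect and antibiotic for full effect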
CCHF vOTU inh – CCHFV vOTU protease inhibition | Pep-AMC fluorescence | inhibition, % at 11.5 µM | 370,000 compounds, 0.55% hits; in the data active = inhibition above about 30%; note: 0% = vehicle wells with enzyme and 100% = no enzyme wells
PriA SSB inh – blocks PriA binding to SSB C-terminal tail; AlphaScreen SSBct-PriA binding, biotinylated peptide; inhibition, % at 33 µM; 430,000 compounds, 0.6% hits; AID 1272365; in the data active = inhibition mostly above about 37%, no sharp cut-off; inactive = mostly below about 20%;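 note: plate controls were negative control peptide for no effect and reference peptide for full effect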
Numbers without * were called inactive; ! = not confirmed by another sample.

For Cc1cccc(NN=C(C(N)=O)C2=NC(C)(C)Cc3ccccc32)c1 the results were Sa RN4220 lethal -2.6, Mtb hypoxia inh 9.7, ugtP null kill 24.3 and PriA SSB inh 56.9*.
For Cc1nnsc1C(=O)NCc1cc(C2CC2)n(C2CCCC2)n1 the results were PriA SSB inh -11.0.
`Cc1cccc(CC(=O)NCC(O)c2ccsc2)c1` (centres undefined) gave PriA SSB inh 5.0.
C(=Nn1cncn1)c1ccc(N2CCOCC2)cc1 was read as Sa RN4220 lethal 2.4, Mtb hypoxia inh 6.0, ugtP null kill 9.0 and PriA SSB inh -17.8.
Screening CCOc1ccc2nc(N(CCCn3ccnc3)C(=O)c3cccs3)sc2c1 returned PriA SSB inh 40.0*.
For COc1cc2cnc(-c3ccccc3)c(-c3ccc(C(F)(F)F)cc3)c2cc1OC the results were Sa RN4220 lethal 100.0*, Mtb hypoxia inh -3.8, ugtP null kill 100.5*, CCHF vOTU inh 6.7 and PriA SSB inh -1.9.
Screening Cc1ccc(NC(=O)C2=C(c3ccccc3)S(=O)(=O)CCS2(=O)=O)cc1 returned Sa RN4220 lethal 66.0, Mtb hypoxia inh 13.6, ugtP null kill 100.2*, CCHF vOTU inh 4.8 and PriA SSB inh 3.5.
`O=C(Nc1cccc(Cl)c1)c1cc(N=Nc2ccc([N+](=O)[O-])cc2Cl)ccc1O` gave Sa RN4220 lethal 94.4*, Mtb hypoxia inh 70.1*, ugtP null kill 99.6*, CCHF vOTU inh -0.5 and PriA SSB inh 0.2.
For O=C1CN(C(=O)COC(=O)c2ccc(Br)o2)c2ccccc2N1 the results were Sa RN4220 lethal 6.9, Mtb hypoxia inh 26.0*, ugtP null kill 1.3, CCHF vOTU inh 12.3 and PriA SSB inh -1.1.
Screening CCCCCCCCN1C(=O)[C@H](CC(=O)N2CCOCC2)C[C@@]2(C(=O)OCC)CCCC=C12 returned CCHF vOTU inh 22.5.
For COc1ccccc1N1CCN(/N=C/C=C/c2ccccc2[N+](=O)[O-])CC1 the results were CCHF vOTU inh -10.5 and PriA SSB inh active.
`Clc1ccc(CSC(Cn2ccnc2)c2ccc(Cl)cc2Cl)cc1` (centres undefined) gave Sa RN4220 lethal 97.4*, ugtP null kill 84.9, CCHF vOTU inh 0.7 and PriA SSB inh 11.9.
O=C(Nc1ccc([N+](=O)[O-])cc1Cl)c1cc(Cl)ccc1O was read as Sa RN4220 lethal 100.9*, ugtP null kill 100.1*, CCHF vOTU inh -3.2 and PriA SSB inh -1.1.
CC(=O)Nc1onc2c1CCC2 was read as PriA SSB inh -8.0.
Screening CCNc1nc(NCC)nc(C(=O)NN)n1 returned Sa RN4220 lethal 2.9, ugtP null kill -3.7, CCHF vOTU inh 7.7 and PriA SSB inh 82.8*.
O=C1c2cccc3cccc(c23)C(=O)N1CCN1CCN(C(=S)Nc2ccccc2)CC1 was read as Sa RN4220 lethal 92.7*, Mtb hypoxia inh 13.0, ugtP null kill 97.8*, CCHF vOTU inh -10.8 and PriA SSB inh -2.6.
For CC1(Cc2ccc3ccccc3n2)C(=O)Nc2ccc(OC(F)(F)F)cc21 (centres undefined) the results were CCHF vOTU inh 5.5.
`Cc1c(CC(=O)O)c(=O)oc2c(C)c3occ(-c4ccc(Br)cc4)c3cc12` gave CCHF vOTU inh -17.6 and PriA SSB inh -9.8.
O=C(Cn1c(S(=O)(=O)Cc2ccccc2)nc2ccccc21)N1CCN(c2ccccc2)CC1 was read as PriA SSB inh 54.0*.
`COc1ccccc1OCC(=O)Nc1ccc2c(c1)N(C(=O)[C@@H]1CCCO1)CC2` gave PriA SSB inh -2.0.
For CSc1ccc(NC(=O)c2ccccc2C(F)(F)F)nn1 the results were PriA SSB inh -16.0.
O=C(OCC(=O)C12CC3CC(CC(C3)C1)C2)c1ccc(CO)cc1 was read as Sa RN4220 lethal -0.5, Mtb hypoxia inh 24.6*, ugtP null kill -0.4, CCHF vOTU inh 5.3 and PriA SSB inh -0.3.
O=C1c2ccccc2-c2nc3ccccc3nc21 was read as Sa RN4220 lethal 11.2, Mtb hypoxia inh 9.9, ugtP null kill 2.1, CCHF vOTU inh -2.1 and PriA SSB inh 5.0.
CN1/C(=C\C=O)C(C)(C)c2ccccc21 was read as Sa RN4220 lethal 2.0, Mtb hypoxia inh 2.5, ugtP null kill 18.9, CCHF vOTU inh 15.2 and PriA SSB inh -3.3.
`O=S(=O)(NCCCn1ccnc1)c1cccc2cnccc12` gave PriA SSB inh 41.0*.
`CCn1nc(-c2ccccc2)nc2c(=O)n(C)c(=O)nc1-2` gave Sa RN4220 lethal 94.9*, Mtb hypoxia inh -5.0, ugtP null kill 99.9* and PriA SSB inh -22.1.
`O=C(Nc1nc(-c2ccccn2)cs1)c1ccc2c(c1)CCCC2` gave PriA SSB inh 53.5.
Screening COc1ccc(-c2nnc(NC(=O)c3ccc(S(=O)(=O)N4CCCc5ccccc54)cc3)o2)c(OC)c1 returned PriA SSB inh -17.0.
Screening C[C@](O)(CNC(=O)Cc1ccc(F)cc1)c1ccc2c(c1)OCO2 returned PriA SSB inh -11.0.
Screening CCOc1ccc(C=NNc2ccc(S(=O)(=O)Nc3ccccc3C(=O)O)cc2[N+](=O)[O-])cc1OC returned Sa RN4220 lethal 6.0, Mtb hypoxia inh 19.4, ugtP null kill 3.9 and PriA SSB inh 4.2.
Screening Cc1cccc(C(=O)Nc2nc(-c3ccccn3)cs2)c1[N+](=O)[O-] returned PriA SSB inh 96.8*.
`Cc1cc(C)c2nc(C)cc(NC(=O)CN3C(=O)c4ccccc4C3=O)c2c1` gave PriA SSB inh 14.0.
For CN(C)c1ccc(C=NNC(=O)C2CC2c2ccccc2)cc1 (centres undefined) the results were Sa RN4220 lethal -3.0, Mtb hypoxia inh 3.5, ugtP null kill -10.2 and PriA SSB inh 44.1*.
For COc1ccc(S(=O)(=O)c2nnn(-c3ccc(Cl)cc3)c2C)cc1 the results were PriA SSB inh -17.0.
`COc1ccc(C(=O)Nc2nnc(S(=O)(=O)N3CCCCCC3)s2)cc1OC` gave Sa RN4220 lethal 2.1, Mtb hypoxia inh 1.2, ugtP null kill 9.7, CCHF vOTU inh -0.3 and PriA SSB inh 82.3*.
Screening COc1ccc(S(=O)(=O)N2CCC(C(=O)Nc3cccc(-c4nc5ccccc5o4)c3)CC2)cc1 returned PriA SSB inh -11.0.
`C#CCOCCOCCOCCNc1nc(N2CCN(C(=O)C(Cc3cc4ccccc4[nH]3)n3cc(C(N)Cc4ccc(O)cc4)nn3)CC2)nc(N2CCN(C(=O)C(Cc3cc4ccccc4[nH]3)n3cc(C(N)Cc4ccc(O)cc4)nn3)CC2)n1` (centres undefined) gave PriA SSB inh 39.4*.
`O=S(=O)(c1ccc(NC(=S)N/N=C/c2ccc(O)c(O)c2)cc1)N1CCOCC1` gave CCHF vOTU inh 0.2.
